Compounds with a hit are over-represented: about 3.6% of the library has one in this group of screens.
LDHA block = qHTS assay for inhibitors of human lactate dehydrogenase | AID 1347041, 2019 | 480,000 compounds, 0.15% hits | L-lactate dehydrogenase A chain (Homo sapiens), P00338 | purified LDHA, NADH/diaphorase-resazurin fluorescence; active compounds read low | activity change, % (values are at about 110 or 230 µM); in the data active = activity change below about -30%
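Human LDH5 (2 nM) was incubated with 0.06 mM NADH and 0.2 mM pyruvate for 5 min at room temperature in Tris pH 7.4. Remaining NADH was coupled through diaphorase/resazurin, and resorufin fluorescence was read at 0 and 20 min.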
TRHR enhancer = qHTS for Small Molecule Agonists and Allosteric Enhancers of Human TRH Receptor: Primary Screen for Enhancers. 360,000 compounds, 0.66% hits. AID 493056, 2011. TRHR cells, fluo-8 calcium fluorescence, EC20 TRH enhancement. enhancement, % at 2 µM. Thyrotropin-releasing hormone receptor (Homo sapiens), P34981; in the data active = enhancement above about 30%
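Enhancer read-out: after compound pinning and an initial kinetic agonist-mode read, an EC20 of TRH (10 nM final) was injected and fluo-8 calcium signal (Ex 480/Em 530) followed at 1 s/cycle for 100 cycles in TRHR-expressing cells.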
D1 potentiator = Potentiators of Human D1 Dopamine Receptor: qHTS; HEK293 TREx D1 cells, calcium flux, dopamine EC20 potentiation; potentiation, % at 10 µM; 360,000 compounds, 0.036% hits; AID 504651, 2011; in the data active = potentiation above about 30%
Target sequence (P21728 whole entry, looked up): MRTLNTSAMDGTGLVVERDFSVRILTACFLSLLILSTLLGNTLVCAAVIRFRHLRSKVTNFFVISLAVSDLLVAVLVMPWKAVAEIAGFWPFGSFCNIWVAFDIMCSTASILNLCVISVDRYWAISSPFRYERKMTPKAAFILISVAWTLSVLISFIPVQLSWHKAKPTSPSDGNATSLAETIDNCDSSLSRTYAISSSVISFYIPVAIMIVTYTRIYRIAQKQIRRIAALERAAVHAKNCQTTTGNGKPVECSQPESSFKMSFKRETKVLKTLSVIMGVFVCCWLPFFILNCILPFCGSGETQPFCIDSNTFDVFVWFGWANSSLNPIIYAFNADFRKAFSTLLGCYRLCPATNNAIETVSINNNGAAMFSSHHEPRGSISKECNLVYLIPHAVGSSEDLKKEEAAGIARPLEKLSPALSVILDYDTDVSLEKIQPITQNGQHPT
D1 antag = Antagonist of Human D 1 Dopamine Receptor: qHTS; HEK293 TREx D1 cells, calcium flux, dopamine EC80; active compounds read low; activity change, negative = inhibition, % at 10 µM; D(1A) dopamine receptor (Homo sapiens), P21728; 360,000 compounds, 3.2% hits; AID 504652, 2011; in the data active = activity change below about -30%
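Tetracycline-induced HEK293 T-REx cells with force-coupled D1 receptor were loaded with a no-wash calcium dye. Compound was added after a 10 s baseline and read kinetically for 180 s; EC80 dopamine was then added and calcium flux followed another 180 s.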
TRHR agonist = qHTS for Small Molecule Agonists and Allosteric Enhancers of Human TRH Receptor: Primary Screen for Agonists; AID 493084, 2011; TRHR cells, calcium flux fluo-8, FDSS agonist mode; 360,000 compounds, 0.18% hits; activation, % at 2 µM
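Steps: seed TRHR cells overnight; add fluo-8 no-wash Ca dye, RT 30 min–1.5 h; record 10 s baseline; pin-transfer compounds; monitor fluorescence 1 cycle/s for the agonist window. Calcium increases flag candidate agonists.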
D1 agonist = Allosteric Agonists of the Human D1 Dopamine Receptor: qHTS. HEK293 T-REx D1 cells, calcium flux, agonist mode. activation, % at 2 µM. 360,000 compounds, 1% hits. AID 504660, 2011
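Agonism was scored from calcium flux recorded over 180 s (1 read/s) after pintool compound addition, following a 10-cycle baseline. Cells were inducible force-coupled HEK293 TREx D1, plated overnight at 30 C and loaded with no-wash calcium dye.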
Hits are given with their value; ! = not active in a repeat. Cut-off read from the data, not from the text of the source, unless noted: active = activation above about 30%; inactive = the rest.

Screening Cc1cccc(-c2noc(-c3cc(C(C)C)[nH]n3)n2)c1 returned LDHA block inactive, TRHR enhancer inactive, D1 potentiator inactive, D1 antag inactive, TRHR agonist inactive and D1 agonist 42.
For O=C(NNc1ccnc2cc(Cl)ccc12)C1CCCCC1 the results were LDHA block inactive, TRHR enhancer inactive, D1 potentiator inactive, D1 antag -32, TRHR agonist inactive and D1 agonist inactive.
Screening COc1cc(/C=C(\C#N)c2nc3cc(C)c(C)cc3[nH]2)ccc1OCc1ccccc1 returned LDHA block inactive.
`COc1cc(/C=C2\SC(=S)N(C(C(=O)O)c3ccccc3)C2=O)ccc1O` (stereo unspecified) gave LDHA block inactive, TRHR enhancer inactive, D1 potentiator inactive, D1 antag inactive, TRHR agonist 50.0 and D1 agonist 82.2.
For O=C(Nc1cccc(Cl)c1)Nc1cccc(Cl)c1 the results were LDHA block inactive, TRHR enhancer inactive, D1 potentiator inactive, D1 antag -49, TRHR agonist inactive and D1 agonist inactive.
`CCOc1ccc(CCNC(=O)c2cc3ccccc3oc2=O)cc1OCC` gave LDHA block inactive.
Screening Cc1ccc(NC(=O)C2(C)Cc3ccccc3C(=O)O2)c(C)c1 (stereo unspecified) returned LDHA block inactive, TRHR enhancer 49.6, D1 potentiator inactive, D1 antag inactive, TRHR agonist inactive and D1 agonist inactive.
`CC1=C(C#N)C(NC(=O)c2cccc(Cl)c2)(C(F)(F)F)C(=O)N1` (stereo unspecified) gave LDHA block inactive, TRHR enhancer inactive, D1 potentiator inactive, D1 antag -30.6!, TRHR agonist inactive and D1 agonist inactive.
For COCCCn1c(=O)c2sccc2n2c(CCCC(=O)NCc3ccc(OC)cc3)nnc12 the results were LDHA block inactive, TRHR enhancer inactive, D1 potentiator inactive, D1 antag -31, TRHR agonist inactive and D1 agonist inactive.
Screening CC(CCc1ccccc1)N1CCN(Cc2ccccc2)CC1 (stereo unspecified) returned LDHA block -31, TRHR enhancer inactive, D1 potentiator inactive, D1 antag inactive, TRHR agonist inactive and D1 agonist inactive.
Screening Nc1nc(Cl)ncc1[N+](=O)[O-] returned LDHA block inactive.
Screening c1cc2c3c(cccc3c1)NC1(CCC3(CC1)Nc1cccc4cccc(c14)N3)N2 returned LDHA block inactive, TRHR enhancer inactive, D1 potentiator inactive, D1 antag -40, TRHR agonist inactive and D1 agonist inactive.
O=C(COc1ccc(Cl)cc1)NCCc1csc(-c2ccc(F)cc2)n1 was read as LDHA block inactive, TRHR enhancer inactive, D1 potentiator inactive, D1 antag inactive, TRHR agonist inactive and D1 agonist inactive.
`Cc1c(O)ccc2c(CN(C)CCOc3ccccc3)cc(=O)oc12` gave LDHA block inactive.
`CC1CN(C(=O)Nc2cccc(CN3CCOC3=O)c2)CCO1` (stereo unspecified) gave LDHA block inactive.
For O=C1C(Cl)=C(NCCc2ccccc2)C(=O)N1CCc1ccccc1 the results were LDHA block inactive, TRHR enhancer inactive, D1 potentiator inactive, D1 antag inactive, TRHR agonist inactive and D1 agonist inactive.
Screening CC(c1ccccc1)C1CC(=O)N(CC(=O)O)C1=O (stereo unspecified) returned LDHA block inactive, TRHR enhancer inactive, D1 potentiator inactive, D1 antag -32, TRHR agonist inactive and D1 agonist inactive.
COc1ccc(OC)c(NS(=O)(=O)c2ccc3c(c2)CCCN3C(=O)C2CCC2)c1 was read as LDHA block inactive, TRHR enhancer inactive, D1 potentiator inactive, D1 antag inactive, TRHR agonist inactive and D1 agonist inactive.
For COc1ccc(-c2ccc(CNc3ccc4[nH]c(=O)[nH]c4c3)o2)cc1Cl the results were LDHA block inactive, TRHR enhancer inactive, D1 potentiator inactive, D1 antag -52, TRHR agonist inactive and D1 agonist inactive.
For O=C1CS(=O)(=O)C2(C(=O)N(Cc3ccccc3F)c3ccccc32)N1c1ccc(F)c(Cl)c1 (stereo unspecified) the results were LDHA block inactive.
`CCCn1c(SCC(=O)NC2CCCCC2)nnc1C1CC1` gave LDHA block inactive, TRHR enhancer 33, D1 potentiator inactive, D1 antag inactive, TRHR agonist inactive and D1 agonist inactive.
For COc1ccc(NC(=O)c2cc(-c3ccccc3)on2)cc1OC the results were LDHA block inactive, TRHR enhancer inactive, D1 potentiator inactive, D1 antag inactive, TRHR agonist inactive and D1 agonist inactive.
CC(NC(=S)Nc1cccc(C(F)(F)F)c1)C(C)(C)C (stereo unspecified) was read as LDHA block inactive, TRHR enhancer inactive, D1 potentiator inactive, D1 antag -35, TRHR agonist inactive and D1 agonist inactive.
Screening Cc1n[nH]c(=S)n1/N=C/c1ccccc1OCc1ccc(Cl)cc1 returned LDHA block inactive, TRHR enhancer inactive, D1 potentiator inactive, D1 antag -87, TRHR agonist inactive and D1 agonist inactive.
For CC(=O)N1CCCc2cc(S(=O)(=O)N3CCCC(C(=O)NCc4ccccc4Cl)C3)ccc21 (stereo unspecified) the results were LDHA block inactive, TRHR enhancer inactive, D1 potentiator inactive, D1 antag -42!, TRHR agonist inactive and D1 agonist inactive.
`CC(C)CC(=O)NC(=S)Nc1ccc(NC(=O)c2ccco2)cc1` gave LDHA block inactive, TRHR enhancer inactive, D1 potentiator inactive, D1 antag -36, TRHR agonist inactive and D1 agonist inactive.
For Cc1ncc(CN2CCCCC2C(=O)Nc2ccc(Oc3ccccc3)nc2)cn1 (stereo unspecified) the results were LDHA block inactive, TRHR enhancer inactive, D1 potentiator inactive, D1 antag inactive, TRHR agonist inactive and D1 agonist inactive.
Screening Cn1cc(C(C(=O)O)N2CCN(c3ncc(Br)cn3)CC2)c2ccc(C(=O)O)cc21 (stereo unspecified) returned LDHA block inactive.
Screening O=C(NC(NC(=O)C(c1ccccc1)c1ccccc1)c1ccccc1)C(c1ccccc1)c1ccccc1 returned LDHA block inactive.

Screening results (PubChem BioAssay)
